# Results reported in PubChem BioAssay (Tox21).
# Several values for one entry are separate records, joined by “and”; a condition that tells them apart may be missing. Equal entries are not always repeated. Results filed as inconclusive are left out. Where a call stands in place of a potency, no number is given. Activity calls are given as the source filed them. Unless noted, the call rests on the fitted dose curve.
# What was measured:
# [1] = Nuclear factor erythroid 2-related factor 2/antioxidant responsive element (Nrf2/ARE) small molecule agonists: luciferase reporter gene qHTS assay in human keratinocytes (AID 1919969); further: nearly all actives have a fitted effect of over 35% in size; further: potency means the concentration at half of the fitted maximal effect
# [2] = target: Gonadotropin-releasing hormone receptor (Homo sapiens) (UniProt P30968); test: Human gonadotropin-releasing hormone receptor (GnRHR) small molecule agonists, calcium flux assay in GnRHR-HEK293 cells (AID 1920063); further: nearly all actives have a fitted effect of over 35% in size
# Outline: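 Cells: HEK293 stably expressing human GnRHR. Steps: overnight (18 h) culture, 1 h calcium dye loading at 37 C, compound addition, kinetic fluorescence read at 480/540 nm. Each compound tested at 15 concentrations in triplicate.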
# [3] = target: KiSS-1 receptor (Homo sapiens) (UniProt Q969F8); test: Human kisspeptin (KISS1R) small molecule agonists, calcium flux assay in KISS1R-HEK293 cells (AID 1920064; active means well fitted activation curve with a large enough effect in the repeat runs)
# Outline: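 Cells plated and incubated 18 h; dye added, 1 h at 37 C; compounds in DMSO pinned in; signal read at 480/540 nm every second for 3 min. Each compound tested at 15 concentrations in triplicate.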
# [4] = G protein-coupled receptor (GPCR) small molecule agonists, calcium flux assay: HEK293 wild type cell line counter screen (AID 1920065)
# Outline: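 Counter-screen of the Tox21 10K library for non-specific calcium release: dye-loaded cells received compounds in DMSO and were monitored by kinetic fluorescence (480/540 nm, 3 min). Fifteen concentrations, run in triplicate.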
# [5] = p53 small molecule agonists, cell-based qHTS assay with rat liver microsomes: qHTS cell viability counter screen (AID 1963580); further: nearly all actives have a fitted effect of over 45% in size
# Outline: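 HCT-116 p53RE-bla, 4,000 cells/well, 5 h pre-incubation; cpd + rat liver microsomes 0.5 mg/mL + NADPH 0.5 mg/mL (final); 16 h, 37 C; CellTiter-Glo, 30 min RT; luminescence.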
# [6] = p53 small molecule agonists, cell-based qHTS assay: qHTS cell viability counter screen (AID 1963581); further: nearly all actives have a fitted effect of over 45% in size; further: potency means the concentration at half of the fitted maximal effect
# Outline: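 Cells: HCT-116 with p53 response element-driven beta-lactamase. Treatment: 16 h, 37 C, compounds in DMSO. Read: CellTiter-Glo luminescence after 30 min RT.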
# [7] = target: 5-hydroxytryptamine receptor 2A (Homo sapiens) (UniProt P28223); test: 5-hydroxytryptamine receptor 2A (HTR2A) small molecule antagonists, cell-based qHTS assay (AID 1963586); further: nearly all actives have a fitted effect of over 45% in size; further: potency means the concentration at half of the fitted maximal effect
# Outline: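 Antagonist-mode intracellular calcium assay: DOI (4 nM) added after 5 min compound pre-incubation at room temperature to dye-loaded HTR2A-CHO cells. Fluorescence followed for 3 min, sampled every second.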
# [8] = target: 5-hydroxytryptamine receptor 2A (Homo sapiens) (UniProt P28223); test: 5-hydroxytryptamine receptor 2A (HTR2A) small molecule agonists, cell-based qHTS assay (AID 1963587); further: nearly all actives have a fitted effect of over 30% in size
# Outline: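 Kinetic calcium-flux fluorescence (2 min, 1 sec intervals) after compound addition in agonist mode. HTR2A-CHO cells were cultured 18 h, then dye-loaded 1 h at 37 C.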
# [9] = target: Muscarinic acetylcholine receptor M1 (Homo sapiens) (UniProt P11229); test: Cholinergic receptor muscarinic 1 (CHRM1) small molecule antagonists, cell-based qHTS assay (AID 1963588); further: nearly all actives have a fitted effect of over 40% in size; further: potency means the concentration at half of the fitted maximal effect
# Outline: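 CHRM1-CHO calcium-flux assay, antagonist mode. Cells were seeded 18 h, dye-loaded 1 h at 37 C and given compound for 5 min at RT, then acetylcholine was added at 50nM. FDSS fluorescence was read 3 min; 15 concentrations, three runs.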
# [10] = target: Muscarinic acetylcholine receptor M1 (Homo sapiens) (UniProt P11229); test: Cholinergic receptor muscarinic 1 (CHRM1) small molecule agonists, cell-based qHTS assay (AID 1963589); further: nearly all actives have a fitted effect of over 35% in size
# Outline: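 Agonist-mode qHTS in CHO cells stably carrying human muscarinic M1. Intracellular calcium is tracked by fluorescence every second after compound transfer; each compound runs at 15 concentrations in three independent runs.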
# [11] = cAMP Responsive Elements (CRE) small molecule antagonists, cell-based qHTS assay (AID 1963591; active means well fitted inhibition curve with a large enough effect in the signal ratio in the repeat runs, not every such curve was filed as active; the % refers to the signal ratio; further: potency means the concentration at half of the fitted maximal effect)
# Outline: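 Antagonist mode: test compounds are co-incubated with the adenylyl cyclase activator NKH477 (0.25 uM final) on CRE-bla HEK293T cells for 3 h at 37 °C, followed by LiveBLAzer substrate loading.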
# [12] = target: Beta-2 adrenergic receptor (Homo sapiens) (UniProt P07550); test: Adrenergic beta2 receptor (ADRB2) small molecule antagonists, cell-based qHTS assay (AID 1963592); further: series mostly up to about 92 µM; nearly all actives have a fitted effect of over 50% in size
# Outline: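 Cells (CHO, stable ADRB2 overexpression) incubated 18-20hr at 37C; compounds added from DMSO; agonist mix (1nM isoproterenol, 100uM IBMX, 25uM Ro-20-1724) added; 0.5hr RT; d2-cAMP and anti-cAMP-cryptate added; 1hr RT; 665/615 nm read.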
# [13] = target: D(2) dopamine receptor (Homo sapiens) (UniProt P14416); test: Dopamine D2 receptor (DRD2) small molecule agonists, cell-based qHTS assay (AID 1963594); further: nearly all actives have a fitted effect of over 35% in size; further: potency means the concentration at half of the fitted maximal effect
# Outline: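 cAMP accumulation in DRD2-HEK293 cells measured by HTRF after 1 h detection; compounds added 10 min before NKH477 (200nM […]) forskolin-analogue stimulation, 30 min at room temperature, with Ro20-1724 present at 0.1 mM final.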
# [14] = target: D(2) dopamine receptor (Homo sapiens) (UniProt P14416); test: Dopamine D2 receptor (DRD2) small molecule antagonists, cell-based qHTS assay (AID 1963595; active means well fitted inhibition curve with a large enough effect in the signal ratio in the repeat runs, with a control signal flat; the % refers to the signal ratio; further: potency means the concentration at half of the fitted maximal effect)
# Outline: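 In this cell-based antagonist screen, compounds act for 10 min at room temperature before a 30 min challenge with 12 nM quinpirole and 200 nM NKH477. cAMP is quantified by HTRF competition in DRD2-HEK293 cells containing 0.1 mM Ro20-1724.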
# [15] = p53 small molecule agonists, cell-based qHTS assay with rat liver microsomes (AID 1963578)
# Outline: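 With rat liver microsomes and NADPH present (0.5 mg/mL final each), p53RE-bla cells are treated with compound for 16 h at 37 C. LiveBLAzer detection mixture is then applied for 2 h at room temperature in the dark.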
# [16] = p53 small molecule agonists, cell-based qHTS assay with human liver microsomes: qHTS cell viability counter screen (AID 1963579); further: nearly all actives have a fitted effect of over 45% in size; further: potency means the concentration at half of the fitted maximal effect
# Outline: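 In this multiplexed counter screen, the reporter plates were subsequently treated with CellTiter-Glo so that cell viability, reflected by luminescence, could be recorded for p53RE-bla cells dosed 16 h with compounds under microsomal activation (HLM and NADPH).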
# [17] = p53 small molecule agonists, cell-based qHTS assay with human liver microsomes (AID 1963577);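 further: p53 response element beta-lactamase reporter cells with liver microsomes plus NADPH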
# Outline: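 16 h, 37 C exposure of p53RE-bla cells to compounds with human liver microsomes and NADPH (0.5 mg/mL final each); detection via LiveBLAzer mixture, 2 h dark at room temperature.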
# [18] = p53 small molecule agonists, cell-based qHTS assay (AID 1963582; active means well fitted activation curve with a large enough effect in the signal ratio in the repeat runs, not every such curve was filed as active; the % refers to the signal ratio)
# Outline: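 Quantitative HTS in p53RE-bla cells: after a 5 h settling period, compounds delivered in DMSO were left on cells for 16 h at 37 C, and reporter induction was measured as fluorescence following 2 h substrate loading.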
# [19] = cAMP Responsive Elements (CRE) small molecule agonists, cell-based qHTS assay (AID 1963590)
# Outline: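 Agonist mode qHTS in CRE-bla HEK 293T cells: compounds dosed from DMSO for 3 h at 37 C/5% CO2, followed by LiveBLAzer B/G FRET substrate for 2 h at room temperature.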
# [20] = target: Beta-2 adrenergic receptor (Homo sapiens) (UniProt P07550); test: Adrenergic beta2 receptor (ADRB2) small molecule agonists, cell-based qHTS assay (AID 1963593);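 further: CHO cells stably overexpressing human ADRB2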
# Outline: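 CHO cells stably over-expressing ADRB2 were plated overnight at 37C, then dosed with compounds plus a stimulation mix containing 100uM IBMX and 25uM Ro-20-1724 for 0.5hr at room temperature. cAMP was measured by HTRF competition, 1hr.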
# 5-hydroxytryptamine receptor 2A (Homo sapiens), sequence (P28223 whole entry, looked up): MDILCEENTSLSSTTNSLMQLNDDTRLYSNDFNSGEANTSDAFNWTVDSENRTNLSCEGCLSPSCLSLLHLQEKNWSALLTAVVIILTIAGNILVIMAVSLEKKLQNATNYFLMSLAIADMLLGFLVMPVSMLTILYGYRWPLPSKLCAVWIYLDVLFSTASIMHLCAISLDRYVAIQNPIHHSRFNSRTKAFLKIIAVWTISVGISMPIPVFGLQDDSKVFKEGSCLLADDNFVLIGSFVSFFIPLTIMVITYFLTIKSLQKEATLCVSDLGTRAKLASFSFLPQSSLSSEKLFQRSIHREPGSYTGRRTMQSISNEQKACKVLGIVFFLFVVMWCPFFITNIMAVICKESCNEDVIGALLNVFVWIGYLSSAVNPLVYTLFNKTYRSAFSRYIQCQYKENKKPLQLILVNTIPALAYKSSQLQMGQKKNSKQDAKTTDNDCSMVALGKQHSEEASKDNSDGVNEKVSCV
# Gonadotropin-releasing hormone receptor (Homo sapiens), sequence (P30968 whole entry, looked up): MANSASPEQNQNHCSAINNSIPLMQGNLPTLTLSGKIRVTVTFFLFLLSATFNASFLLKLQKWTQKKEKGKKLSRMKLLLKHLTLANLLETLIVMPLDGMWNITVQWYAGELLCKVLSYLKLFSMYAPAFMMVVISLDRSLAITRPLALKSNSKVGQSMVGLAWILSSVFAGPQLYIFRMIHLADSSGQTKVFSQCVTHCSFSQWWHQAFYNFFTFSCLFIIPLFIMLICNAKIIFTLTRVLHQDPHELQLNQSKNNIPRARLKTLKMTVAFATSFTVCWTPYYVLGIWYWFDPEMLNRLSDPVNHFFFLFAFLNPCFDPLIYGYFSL
# D(2) dopamine receptor (Homo sapiens), sequence (P14416 whole entry, looked up): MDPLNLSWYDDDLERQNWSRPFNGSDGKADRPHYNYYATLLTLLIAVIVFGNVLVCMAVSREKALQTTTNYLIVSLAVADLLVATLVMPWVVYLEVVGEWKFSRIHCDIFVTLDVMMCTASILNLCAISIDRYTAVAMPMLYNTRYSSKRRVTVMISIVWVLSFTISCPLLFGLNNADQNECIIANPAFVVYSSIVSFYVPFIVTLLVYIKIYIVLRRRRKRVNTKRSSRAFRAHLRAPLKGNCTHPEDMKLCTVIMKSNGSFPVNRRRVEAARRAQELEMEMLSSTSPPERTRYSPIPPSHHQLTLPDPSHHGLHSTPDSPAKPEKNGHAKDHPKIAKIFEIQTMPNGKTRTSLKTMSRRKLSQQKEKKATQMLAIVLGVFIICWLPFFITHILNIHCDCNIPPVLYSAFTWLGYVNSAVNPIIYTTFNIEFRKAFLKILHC
# Beta-2 adrenergic receptor (Homo sapiens), sequence (P07550 whole entry, looked up): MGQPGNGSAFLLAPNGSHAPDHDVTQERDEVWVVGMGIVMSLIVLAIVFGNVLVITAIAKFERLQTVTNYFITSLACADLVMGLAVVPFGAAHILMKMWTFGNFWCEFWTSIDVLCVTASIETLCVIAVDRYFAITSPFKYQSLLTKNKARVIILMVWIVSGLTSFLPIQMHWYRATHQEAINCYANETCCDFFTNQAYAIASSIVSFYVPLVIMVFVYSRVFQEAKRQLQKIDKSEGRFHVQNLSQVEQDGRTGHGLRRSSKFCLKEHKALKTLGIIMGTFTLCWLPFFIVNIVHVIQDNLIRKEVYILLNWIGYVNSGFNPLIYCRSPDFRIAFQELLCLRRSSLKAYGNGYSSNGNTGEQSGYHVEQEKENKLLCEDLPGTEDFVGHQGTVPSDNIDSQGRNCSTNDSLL
# Muscarinic acetylcholine receptor M1 (Homo sapiens), sequence (P11229 whole entry, looked up): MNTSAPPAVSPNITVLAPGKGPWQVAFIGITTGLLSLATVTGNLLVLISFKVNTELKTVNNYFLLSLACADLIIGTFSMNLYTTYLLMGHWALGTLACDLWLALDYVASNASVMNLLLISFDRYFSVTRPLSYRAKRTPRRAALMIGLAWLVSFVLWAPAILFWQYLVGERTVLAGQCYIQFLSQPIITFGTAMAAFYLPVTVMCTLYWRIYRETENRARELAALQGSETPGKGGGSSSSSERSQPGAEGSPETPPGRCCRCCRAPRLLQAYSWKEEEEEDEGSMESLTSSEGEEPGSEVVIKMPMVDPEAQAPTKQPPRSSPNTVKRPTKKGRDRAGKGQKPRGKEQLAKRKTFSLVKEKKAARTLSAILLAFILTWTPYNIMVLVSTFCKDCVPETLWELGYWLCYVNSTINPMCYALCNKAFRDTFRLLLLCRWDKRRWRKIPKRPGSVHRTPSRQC
# KiSS-1 receptor (Homo sapiens), sequence (Q969F8 whole entry, looked up): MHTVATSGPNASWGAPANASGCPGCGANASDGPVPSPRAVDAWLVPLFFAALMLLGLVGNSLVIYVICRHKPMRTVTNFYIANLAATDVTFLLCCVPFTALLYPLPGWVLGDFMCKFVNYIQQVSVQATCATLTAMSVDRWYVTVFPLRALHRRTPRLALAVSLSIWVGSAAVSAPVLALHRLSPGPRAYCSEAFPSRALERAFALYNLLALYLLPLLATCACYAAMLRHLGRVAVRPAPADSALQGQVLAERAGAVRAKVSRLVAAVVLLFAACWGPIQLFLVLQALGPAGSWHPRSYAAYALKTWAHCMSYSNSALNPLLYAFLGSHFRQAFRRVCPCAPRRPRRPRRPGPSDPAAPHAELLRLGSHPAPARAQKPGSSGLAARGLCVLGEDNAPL
Structure (SMILES),Potency [1],Potency [2],Potency [3],Potency [4],Potency [5],Potency [6],Potency [7],Potency [8],Potency [9],Potency [10],Potency [11],Potency [12],Potency [13],Potency [14],Potency [15],Potency [16],Potency [17],Potency [18],Potency [19],Potency [20]
NC(N)=NN=C(/C=C/c1ccc([N+](=O)[O-])o1)/C=C/c1ccc([N+](=O)[O-])o1,6.68 µM (active),inactive,inactive,inactive,inactive,17.8 µM (active),inactive,inactive,inactive,inactive,29.8 µM (active),inactive,inactive,inactive,–,–,–,–,–,–
O=[N+]([O-])c1ccc(O/N=C/c2cc(Br)c(O)c(Br)c2)c([N+](=O)[O-])c1,60.8 µM (active),inactive,inactive,–,inactive,–,inactive,inactive,–,inactive,–,inactive,inactive,inactive,inactive,inactive,–,–,–,–
C=CC(C)(CCC=C(C)C)OC(=O)/C=C/c1ccccc1 (stereo not drawn),68.6 µM (active),inactive,inactive,–,–,–,inactive,inactive,inactive,inactive,inactive,inactive,inactive,inactive,inactive,–,inactive,inactive,inactive,–
COc1ccccc1OCC1CNC(=O)O1 (stereo not drawn),inactive,inactive,inactive,–,inactive,inactive,inactive,–,inactive,inactive,inactive,–,inactive,inactive,–,inactive,–,–,inactive,–
Cc1cc(C2CCCCC2)n(O)c(=O)c1,inactive,inactive,inactive,–,–,inactive,–,–,–,–,–,inactive,inactive,–,inactive,–,inactive,–,inactive,inactive
O=c1[nH]c2ccc(S(=O)CCN3CCC(Cc4ccc(F)cc4)CC3)cc2o1 (stereo not drawn),61.1 µM (active),inactive,inactive,–,inactive,–,inactive,inactive,14.9 µM (active),inactive,–,inactive,–,–,inactive,–,–,inactive,–,inactive
COC(=O)[C@@H](N)Cc1ccc(O)c(O)c1,inactive,inactive,inactive,–,inactive,inactive,–,inactive,inactive,inactive,inactive,inactive,26.6 µM (active),inactive,inactive,inactive,inactive,–,inactive,inactive
Clc1ccc(Cn2c(CN3CCCC3)nc3ccccc32)cc1,33.5 µM (active),inactive,inactive,–,inactive,inactive,–,–,–,inactive,–,inactive,inactive,inactive,inactive,inactive,inactive,–,–,inactive
CNc1ccc([N+](=O)[O-])cc1,inactive,inactive,inactive,inactive,–,inactive,inactive,–,inactive,inactive,inactive,inactive,inactive,inactive,–,–,–,–,inactive,inactive
Cc1cc2nc3ccc(=[N+](C)C)cc-3sc2cc1N,2.37 µM (active),inactive,inactive,inactive,–,–,–,inactive,inactive,inactive,inactive,–,–,–,–,11.2 µM (active),–,–,inactive,–
O=c1[nH]c2ccccc2n1CCCN1CCN(C(c2ccccc2)c2ccccc2)CC1,inactive,inactive,inactive,–,inactive,–,0.0052 µM (active),inactive,inactive,inactive,–,inactive,–,11.9 µM (active),inactive,inactive,inactive,–,–,–
COc1ccc(-c2ccc3cc(C(=O)O)ccc3c2)cc1C12CC3CC(CC(C3)C1)C2,inactive,inactive,inactive,–,inactive,inactive,inactive,inactive,inactive,inactive,inactive,inactive,inactive,inactive,inactive,inactive,inactive,inactive,inactive,–
Cc1cc([N+](=O)[O-])ccc1N,inactive,inactive,inactive,–,inactive,–,inactive,–,inactive,inactive,inactive,inactive,inactive,inactive,–,inactive,inactive,inactive,inactive,inactive
O=C1c2ccccc2C(=O)N1SC1CCCCC1,21.7 µM (active) and 24.3 µM (active),inactive,inactive,–,inactive,inactive,inactive,–,inactive,inactive,–,inactive,inactive,inactive,inactive,inactive,inactive,inactive,–,–
CC1=C(Br)C(=O)C(Br)=C/C1=C(/c1ccccc1S(=O)(=O)O)c1cc(Br)c(O)c(Br)c1C,inactive,inactive,inactive,inactive,–,–,inactive,inactive,inactive,–,inactive,–,–,–,–,–,–,–,inactive,–
CCCC(=O)O[C@]1(C(=O)CO)CC[C@H]2[C@@H]3CCC4=CC(=O)CC[C@]4(C)[C@H]3[C@@H](O)C[C@@]21C,inactive,inactive,inactive,–,inactive,inactive,inactive,inactive,–,inactive,–,inactive,inactive,inactive,–,inactive,–,–,–,–
